Laboratory results reported in PubChem BioAssay AID1508600 (Functional Genomics Laboratory (NCATS/FGL), 2020).
Screen size: about 53,000 sequences; about 3,700 (7%) were called active. Shown is part of a subset that was picked to be rich in actives. A number with no mark means an inactive call.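 Rule for the calls: active = gene knockdowns whose robust z-score for IL-1 alpha signal is at least 2 or at most -2, so actives lie on both sides; inactive = the rest.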

Test: Components of the Cytosolic LPS Sensing Pathway: Gene Identification via Genome-wide siRNA Screen;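 note: robust z of the log signal after scaling to non-targeting control siRNA wells of the plate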
Conditions: RAW264.7 macrophages, IL-1a HTRF, actives lie on both sides, screened at 100 nM (by protocol), cells primed 5 h with Pam3CSK4 first
In short: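 IL-1a HTRF of supernatants after 24 hour LipidA transfection of Pam3CSK4-primed (5 hours) RAW264.7 cells, 48h post-siRNA transfection (100 nM). Scores: percent of plate negative-control median, then log-based robust z-score.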

Sequence	z-score
GGAAGAAGAUCACCAUCAUTT against Ifi204	-2.64 (active)
GGCAGUGGAGUUAACAACATT against Dsg1b	-0.12
GGUCAAGUGCGAGAAACUCTT against Mafb	-0.016
GGAAGCAGCAAAGAAGUUGTT against Olfr1109	0.918
GGAAAAACUCUUCUUCACGTT against Nphs1	-0.0272
CCUGGCAUAAGUGGUUUUATT against Zfp82	1.13
GGAUAAGUGGUCUGCACUATT against Ube2c	-0.412
GUUCUGAAAAUAGAAUAAUTT against Vmn1r16	0.237
GGCUGACUGGACAAUAAAGTT against Krt85	-1.28
CCUAUGUAUCUCAUCGCUGTT against Sox11	0.819
CCAAUUGAAACUCUUUUCCTT against Thada	0.562
GCCUAAAAAAUCUCUGUGATT against Zswim3	-2.77 (active)
AGAGCAAAAACUCGAGCACTT against Sox15	-0.253
GGAGAUCAUGUCAAAAAAGTT against Ibtk	-0.848
GGACGAAGACACCAAAGUGTT against Camk2a	-1.31
CGAGCUGAACAGAAUGAUATT against Krt85	0.265
GGUGGUAACCAAUCAUUACTT against Cd200r1	-0.296
GCCUUUCAACUCACCAGCCTT against Zfp574	0.617
GGCUGACUUCGUUUUCAUGTT against Derl3	-2.01 (active)
GGCCUCAAACUGAAUAUUATT against Serpina7	0.472
GCGGUUAGCACAAUGUGAATT against Ppp2cb	-0.577
GCGAUUGGCAGAUUGCUACTT against Tmem47	1.01
GGCAGAUUACUCUGAAUGATT against Prdx4	0.326
GGAAAGUUUUGGCGACUACTT against Fbxw19	0.25
GCUAUUCAAUGGACCAGAATT against Olfr490	-2.26 (active)
GGUUGAUGAAAAAACUGUATT against Itsn2	0.755
GCCUUUAUAGUCUUAAGCATT against Ndc1	-0.209
CUCUCGAACAAUCAACCACTT against Olfr315	2.05 (active)
GGUGACAAAAAGUCAAAGATT against Dis3l2	-0.542
GGUAUAUGGUGGGAACUUUTT against Bnipl	2.04 (active)
